From PMC7862700, “An all-to-all approach to the identification of sequence-specific readers for epigenetic DNA modifications on cytosine”

What was measured:
Experiment in all cases: DAPPL (digital affinity profiling via proximity ligation, sequencing); 10 mM Tris-HCl pH 7.5, 50 mM NaCl, 1 mM DTT, 4% glycerol, room temperature, 30 min; GST-TFs on glutathione beads, 16-mer random dsDNA library, 0.1% formaldehyde crosslink after washing; high values mean tight binding
FLI1 = molecular target: T1, FLI1 (Homo sapiens, UniProt Q01543 1-452); conditions: protein: recombinant; tags: N-terminal GST; dsDNA, one strand shown
T1 sequence: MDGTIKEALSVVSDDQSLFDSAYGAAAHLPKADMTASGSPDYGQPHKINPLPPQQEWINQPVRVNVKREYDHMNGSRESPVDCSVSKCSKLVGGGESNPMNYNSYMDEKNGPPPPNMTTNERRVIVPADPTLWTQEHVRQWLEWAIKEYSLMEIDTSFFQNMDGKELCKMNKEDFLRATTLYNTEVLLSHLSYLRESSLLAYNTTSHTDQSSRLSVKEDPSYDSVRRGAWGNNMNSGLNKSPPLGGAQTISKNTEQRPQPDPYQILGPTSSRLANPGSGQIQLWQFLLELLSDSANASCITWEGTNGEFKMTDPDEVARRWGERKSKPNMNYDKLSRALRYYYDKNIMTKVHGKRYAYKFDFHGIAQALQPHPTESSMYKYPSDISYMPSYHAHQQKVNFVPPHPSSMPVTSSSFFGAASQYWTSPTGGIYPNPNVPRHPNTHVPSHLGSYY
Method in brief: (§1)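 The binding signal reported is, for every hexamer, its read frequency for a factor over its read frequency for the tag-only sample. Reads came from pools of yeast-expressed, GST-fused human transcription factors on glutathione beads, barcoded with DNA and mixed with that sample, which were incubated with 200 nmole of a random double-stranded 16-mer DNA library in Tris/NaCl/DTT/glycerol buffer at room temperature for 30 min. After washing, the pools were crosslinked with 0.1% formaldehyde, proximity-ligated with BsaI/T4 ligase for 1 h at 37 °C, PCR-amplified and sequenced on an Illumina NextSeq500.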

ELK1 = molecular target: T2, ELK1 (Homo sapiens, UniProt P19419 1-428); conditions: protein: recombinant; tags: N-terminal GST; dsDNA, one strand shown
T2 sequence: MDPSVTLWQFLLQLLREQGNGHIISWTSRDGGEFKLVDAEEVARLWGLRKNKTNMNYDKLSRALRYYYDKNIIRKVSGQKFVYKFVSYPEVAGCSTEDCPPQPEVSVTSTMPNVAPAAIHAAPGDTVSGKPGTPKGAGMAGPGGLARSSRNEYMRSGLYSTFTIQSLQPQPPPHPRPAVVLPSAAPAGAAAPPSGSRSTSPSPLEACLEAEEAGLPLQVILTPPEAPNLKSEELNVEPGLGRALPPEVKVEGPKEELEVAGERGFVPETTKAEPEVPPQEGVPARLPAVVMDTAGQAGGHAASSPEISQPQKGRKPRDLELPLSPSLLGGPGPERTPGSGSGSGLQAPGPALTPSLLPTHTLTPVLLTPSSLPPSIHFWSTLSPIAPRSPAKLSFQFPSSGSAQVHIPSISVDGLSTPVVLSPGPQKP
Method in brief: as §1

GABPA = molecular target: T3, GABPA (Homo sapiens, UniProt Q06546 1-454); conditions: protein: recombinant; tags: N-terminal GST; dsDNA, one strand shown
T3 sequence: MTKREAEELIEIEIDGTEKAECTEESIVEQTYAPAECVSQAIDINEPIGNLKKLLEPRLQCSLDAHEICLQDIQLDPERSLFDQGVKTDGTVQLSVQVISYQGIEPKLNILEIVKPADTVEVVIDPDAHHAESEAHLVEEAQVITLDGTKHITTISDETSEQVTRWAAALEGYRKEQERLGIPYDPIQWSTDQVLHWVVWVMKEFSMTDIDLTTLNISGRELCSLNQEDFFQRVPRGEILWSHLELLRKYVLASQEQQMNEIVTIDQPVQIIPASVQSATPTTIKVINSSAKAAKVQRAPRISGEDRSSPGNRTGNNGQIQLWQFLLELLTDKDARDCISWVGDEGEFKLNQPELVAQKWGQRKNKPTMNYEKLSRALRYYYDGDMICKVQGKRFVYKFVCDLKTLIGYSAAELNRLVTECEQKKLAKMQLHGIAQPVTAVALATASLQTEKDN
Method in brief: as §1

ERG = molecular target: T4, ERG (Homo sapiens, UniProt P11308 1-479); conditions: protein: recombinant; tags: N-terminal GST; dsDNA, one strand shown
T4 sequence: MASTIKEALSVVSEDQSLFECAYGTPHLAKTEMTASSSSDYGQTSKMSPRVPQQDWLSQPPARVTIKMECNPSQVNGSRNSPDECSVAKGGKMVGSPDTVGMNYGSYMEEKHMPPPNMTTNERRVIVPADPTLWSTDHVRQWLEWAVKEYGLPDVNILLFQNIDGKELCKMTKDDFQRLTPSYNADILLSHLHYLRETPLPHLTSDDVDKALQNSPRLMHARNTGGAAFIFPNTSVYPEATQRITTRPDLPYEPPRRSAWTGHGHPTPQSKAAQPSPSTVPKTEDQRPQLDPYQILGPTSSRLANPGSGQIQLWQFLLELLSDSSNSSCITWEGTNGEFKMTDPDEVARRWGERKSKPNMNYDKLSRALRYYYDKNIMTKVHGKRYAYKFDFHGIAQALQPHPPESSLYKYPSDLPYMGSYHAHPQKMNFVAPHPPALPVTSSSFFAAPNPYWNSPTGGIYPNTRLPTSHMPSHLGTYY
Method in brief: as §1

ELF1 = ELF1 (Homo sapiens, UniProt P32519 1-619); conditions: protein: recombinant; tags: N-terminal GST; dsDNA, one strand shown
Method in brief: as §1

EHF = molecular target: T5, EHF (Homo sapiens, UniProt Q9NZC4 1-300); conditions: protein: recombinant; tags: N-terminal GST; dsDNA, one strand shown
T5 sequence: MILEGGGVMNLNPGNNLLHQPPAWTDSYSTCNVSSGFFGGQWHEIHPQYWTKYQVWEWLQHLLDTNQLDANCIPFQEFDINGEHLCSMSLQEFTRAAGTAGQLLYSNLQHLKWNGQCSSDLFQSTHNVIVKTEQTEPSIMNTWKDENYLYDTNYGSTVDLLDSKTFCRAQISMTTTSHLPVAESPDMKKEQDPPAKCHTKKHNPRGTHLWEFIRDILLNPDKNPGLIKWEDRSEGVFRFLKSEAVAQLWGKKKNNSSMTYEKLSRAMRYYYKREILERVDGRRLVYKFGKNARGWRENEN
Method in brief: as §1

SPI1 = SPI1 (Homo sapiens, UniProt P17947 1-270); conditions: protein: recombinant; tags: N-terminal GST; dsDNA, one strand shown
Method in brief: as §1

SPIB = SPIB (Homo sapiens, UniProt Q01892 1-262); conditions: protein: recombinant; tags: N-terminal GST; dsDNA, one strand shown
Method in brief: as §1

ELK3 = molecular target: T6, ELK3 (Homo sapiens, UniProt P41970 1-407); conditions: protein: recombinant; tags: N-terminal GST; dsDNA, one strand shown
T6 sequence: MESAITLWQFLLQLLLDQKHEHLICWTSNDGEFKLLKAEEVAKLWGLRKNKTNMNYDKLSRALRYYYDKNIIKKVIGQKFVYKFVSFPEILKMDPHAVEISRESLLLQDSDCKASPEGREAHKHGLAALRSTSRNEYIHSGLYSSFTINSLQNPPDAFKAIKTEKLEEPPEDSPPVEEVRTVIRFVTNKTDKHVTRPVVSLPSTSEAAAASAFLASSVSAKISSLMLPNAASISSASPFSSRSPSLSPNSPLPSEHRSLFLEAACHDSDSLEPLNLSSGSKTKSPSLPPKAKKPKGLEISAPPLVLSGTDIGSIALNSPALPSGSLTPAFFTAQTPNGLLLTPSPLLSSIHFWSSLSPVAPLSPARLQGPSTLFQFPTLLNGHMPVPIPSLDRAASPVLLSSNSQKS
Method in brief: as §1

ETV5 = ETV5 (Homo sapiens, UniProt P41161 1-510); conditions: protein: recombinant; tags: N-terminal GST; dsDNA, one strand shown
Method in brief: as §1

HSF1 = HSF1 (Homo sapiens, UniProt Q00613 1-529); conditions: protein: recombinant; tags: N-terminal GST; chain copies: 3; dsDNA, one strand shown
Method in brief: as §1

ELF4 = ELF4 (Homo sapiens, UniProt Q99607 1-663); conditions: protein: recombinant; tags: N-terminal GST; dsDNA, one strand shown
Method in brief: as §1

ELK4 = molecular target: T7, ELK4 (Homo sapiens, UniProt P28324-2 1-405); conditions: protein: recombinant; tags: N-terminal GST; dsDNA, one strand shown
T7 sequence: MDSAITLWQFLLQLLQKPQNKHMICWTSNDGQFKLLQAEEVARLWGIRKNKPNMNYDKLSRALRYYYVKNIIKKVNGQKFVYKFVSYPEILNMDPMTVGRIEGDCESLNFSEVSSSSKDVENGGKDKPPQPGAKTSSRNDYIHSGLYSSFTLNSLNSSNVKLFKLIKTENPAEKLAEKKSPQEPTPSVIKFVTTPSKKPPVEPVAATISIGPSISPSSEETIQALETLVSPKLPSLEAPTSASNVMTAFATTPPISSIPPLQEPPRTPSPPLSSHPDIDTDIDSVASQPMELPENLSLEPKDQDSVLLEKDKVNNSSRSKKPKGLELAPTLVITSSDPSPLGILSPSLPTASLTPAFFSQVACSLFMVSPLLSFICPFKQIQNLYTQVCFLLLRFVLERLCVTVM
Method in brief: as §1

ETV2 = molecular target: T8, ETV2 (Homo sapiens, UniProt O00321 1-342); conditions: protein: recombinant; tags: N-terminal GST; dsDNA, one strand shown
T8 sequence: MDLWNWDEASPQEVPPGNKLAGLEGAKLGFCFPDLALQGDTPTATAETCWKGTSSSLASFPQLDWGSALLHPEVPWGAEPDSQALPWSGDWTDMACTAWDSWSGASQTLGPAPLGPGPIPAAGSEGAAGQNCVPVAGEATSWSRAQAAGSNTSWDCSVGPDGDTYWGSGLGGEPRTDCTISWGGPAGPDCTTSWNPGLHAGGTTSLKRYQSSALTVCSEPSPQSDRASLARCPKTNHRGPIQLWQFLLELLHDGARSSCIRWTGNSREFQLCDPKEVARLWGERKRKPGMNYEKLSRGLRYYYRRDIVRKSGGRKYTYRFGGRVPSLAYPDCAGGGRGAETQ
Method in brief: as §1

ELF3 = molecular target: T9, ELF3 (Homo sapiens, UniProt P78545 1-371); conditions: protein: recombinant; tags: N-terminal GST; dsDNA, one strand shown
T9 sequence: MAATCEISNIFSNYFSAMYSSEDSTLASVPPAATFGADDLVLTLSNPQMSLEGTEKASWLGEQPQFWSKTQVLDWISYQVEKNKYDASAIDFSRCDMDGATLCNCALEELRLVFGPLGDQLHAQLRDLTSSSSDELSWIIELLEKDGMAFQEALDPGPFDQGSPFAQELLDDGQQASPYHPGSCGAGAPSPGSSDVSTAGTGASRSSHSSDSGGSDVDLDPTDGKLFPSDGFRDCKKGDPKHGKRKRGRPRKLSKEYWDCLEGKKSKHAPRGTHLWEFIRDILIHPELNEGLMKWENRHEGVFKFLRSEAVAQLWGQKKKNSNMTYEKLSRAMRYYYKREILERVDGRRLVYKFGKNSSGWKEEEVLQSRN
Method in brief: as §1

CRX = CRX (Homo sapiens, UniProt O43186 1-299); conditions: protein: recombinant; tags: N-terminal GST; dsDNA, one strand shown
Method in brief: as §1

ETV1 = ETV1 (Homo sapiens, UniProt P50549 1-477); conditions: protein: recombinant; tags: N-terminal GST; dsDNA, one strand shown
Method in brief: as §1

SPIC = molecular target: T10, SPIC (Homo sapiens, UniProt Q8N5J4 1-248); conditions: protein: recombinant; tags: N-terminal GST; dsDNA, one strand shown
T10 sequence: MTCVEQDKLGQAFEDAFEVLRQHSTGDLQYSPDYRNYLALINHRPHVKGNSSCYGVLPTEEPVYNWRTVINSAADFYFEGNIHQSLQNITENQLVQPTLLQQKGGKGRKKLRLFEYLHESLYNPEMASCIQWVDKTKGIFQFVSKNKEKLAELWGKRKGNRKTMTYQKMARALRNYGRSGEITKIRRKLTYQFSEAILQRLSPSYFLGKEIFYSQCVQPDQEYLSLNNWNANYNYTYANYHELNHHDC
Method in brief: as §1

Chain of SPIB (Q01892 whole entry): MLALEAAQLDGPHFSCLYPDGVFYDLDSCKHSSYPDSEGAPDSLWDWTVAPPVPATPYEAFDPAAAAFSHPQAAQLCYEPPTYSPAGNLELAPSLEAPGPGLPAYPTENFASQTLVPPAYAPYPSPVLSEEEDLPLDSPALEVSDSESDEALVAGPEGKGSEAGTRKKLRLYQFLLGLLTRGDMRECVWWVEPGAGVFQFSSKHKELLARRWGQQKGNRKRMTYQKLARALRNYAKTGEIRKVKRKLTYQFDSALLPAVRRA
Chain of ELF1 (P32519 whole entry): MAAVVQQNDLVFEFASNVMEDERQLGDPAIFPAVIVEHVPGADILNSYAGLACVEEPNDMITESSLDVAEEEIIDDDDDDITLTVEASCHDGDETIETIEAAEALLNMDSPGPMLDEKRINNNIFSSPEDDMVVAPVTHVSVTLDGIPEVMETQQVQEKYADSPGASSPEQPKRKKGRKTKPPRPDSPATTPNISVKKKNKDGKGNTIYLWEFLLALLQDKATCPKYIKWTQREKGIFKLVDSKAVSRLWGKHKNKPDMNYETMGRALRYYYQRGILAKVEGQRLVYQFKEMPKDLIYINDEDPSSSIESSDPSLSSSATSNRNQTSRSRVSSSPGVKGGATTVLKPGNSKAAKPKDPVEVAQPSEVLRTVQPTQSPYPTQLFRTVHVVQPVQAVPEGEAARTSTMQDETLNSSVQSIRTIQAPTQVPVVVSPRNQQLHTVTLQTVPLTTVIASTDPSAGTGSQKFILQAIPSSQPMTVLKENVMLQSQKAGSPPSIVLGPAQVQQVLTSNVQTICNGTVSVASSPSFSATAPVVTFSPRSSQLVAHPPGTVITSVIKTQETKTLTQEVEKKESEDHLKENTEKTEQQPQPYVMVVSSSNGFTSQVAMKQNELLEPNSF
Chain of ETV5 (P41161 whole entry): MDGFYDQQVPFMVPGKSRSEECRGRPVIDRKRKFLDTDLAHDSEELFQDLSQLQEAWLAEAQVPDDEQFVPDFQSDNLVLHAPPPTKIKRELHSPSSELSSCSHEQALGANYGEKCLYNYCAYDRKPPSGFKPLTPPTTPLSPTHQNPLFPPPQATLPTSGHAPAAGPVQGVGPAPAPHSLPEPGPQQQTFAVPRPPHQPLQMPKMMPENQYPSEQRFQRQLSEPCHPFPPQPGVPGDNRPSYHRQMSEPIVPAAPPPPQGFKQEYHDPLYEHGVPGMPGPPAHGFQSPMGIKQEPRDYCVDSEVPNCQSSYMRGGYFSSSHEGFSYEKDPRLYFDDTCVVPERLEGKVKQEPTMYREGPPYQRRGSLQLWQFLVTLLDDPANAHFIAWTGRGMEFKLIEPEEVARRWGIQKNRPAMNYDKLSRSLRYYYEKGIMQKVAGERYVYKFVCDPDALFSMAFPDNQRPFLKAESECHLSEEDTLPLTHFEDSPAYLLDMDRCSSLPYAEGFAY
Chain of HSF1 (Q00613 whole entry): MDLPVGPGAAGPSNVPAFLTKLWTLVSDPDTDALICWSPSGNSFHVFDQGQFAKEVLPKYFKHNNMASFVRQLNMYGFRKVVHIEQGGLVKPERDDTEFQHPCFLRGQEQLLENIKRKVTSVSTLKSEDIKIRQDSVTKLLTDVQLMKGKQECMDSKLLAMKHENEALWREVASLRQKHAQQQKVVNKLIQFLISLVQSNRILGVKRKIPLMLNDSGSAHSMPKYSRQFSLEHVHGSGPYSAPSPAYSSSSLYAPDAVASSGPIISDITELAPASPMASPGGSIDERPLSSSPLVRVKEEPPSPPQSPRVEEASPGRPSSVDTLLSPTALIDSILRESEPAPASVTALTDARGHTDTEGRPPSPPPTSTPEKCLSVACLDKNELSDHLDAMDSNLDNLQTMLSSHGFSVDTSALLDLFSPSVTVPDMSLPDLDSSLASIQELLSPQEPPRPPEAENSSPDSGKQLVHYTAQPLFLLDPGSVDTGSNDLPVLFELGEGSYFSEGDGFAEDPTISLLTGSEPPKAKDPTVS
Chain of CRX (O43186 whole entry): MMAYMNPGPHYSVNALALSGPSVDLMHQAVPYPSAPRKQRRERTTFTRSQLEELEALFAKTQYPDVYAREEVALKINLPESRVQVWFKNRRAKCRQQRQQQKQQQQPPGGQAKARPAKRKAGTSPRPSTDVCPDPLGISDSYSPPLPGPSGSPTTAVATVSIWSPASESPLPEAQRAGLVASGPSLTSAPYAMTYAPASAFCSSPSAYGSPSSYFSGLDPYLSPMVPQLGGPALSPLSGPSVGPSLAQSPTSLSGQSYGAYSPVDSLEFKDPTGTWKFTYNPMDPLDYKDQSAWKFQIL
Chain of ETV1 (P50549 whole entry): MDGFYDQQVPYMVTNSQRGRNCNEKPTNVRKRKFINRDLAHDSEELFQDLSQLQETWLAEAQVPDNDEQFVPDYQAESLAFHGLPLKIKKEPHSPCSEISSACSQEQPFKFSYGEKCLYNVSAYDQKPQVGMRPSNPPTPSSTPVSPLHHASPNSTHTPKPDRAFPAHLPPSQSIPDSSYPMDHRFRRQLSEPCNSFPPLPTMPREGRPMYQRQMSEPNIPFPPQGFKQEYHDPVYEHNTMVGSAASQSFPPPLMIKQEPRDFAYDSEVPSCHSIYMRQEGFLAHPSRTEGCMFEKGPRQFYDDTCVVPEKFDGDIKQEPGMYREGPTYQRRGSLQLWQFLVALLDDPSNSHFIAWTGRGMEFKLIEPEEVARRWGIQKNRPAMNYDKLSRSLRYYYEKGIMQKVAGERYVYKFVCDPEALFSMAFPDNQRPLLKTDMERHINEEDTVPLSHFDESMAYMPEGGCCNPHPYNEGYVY
Chain of ELF4 (Q99607 whole entry): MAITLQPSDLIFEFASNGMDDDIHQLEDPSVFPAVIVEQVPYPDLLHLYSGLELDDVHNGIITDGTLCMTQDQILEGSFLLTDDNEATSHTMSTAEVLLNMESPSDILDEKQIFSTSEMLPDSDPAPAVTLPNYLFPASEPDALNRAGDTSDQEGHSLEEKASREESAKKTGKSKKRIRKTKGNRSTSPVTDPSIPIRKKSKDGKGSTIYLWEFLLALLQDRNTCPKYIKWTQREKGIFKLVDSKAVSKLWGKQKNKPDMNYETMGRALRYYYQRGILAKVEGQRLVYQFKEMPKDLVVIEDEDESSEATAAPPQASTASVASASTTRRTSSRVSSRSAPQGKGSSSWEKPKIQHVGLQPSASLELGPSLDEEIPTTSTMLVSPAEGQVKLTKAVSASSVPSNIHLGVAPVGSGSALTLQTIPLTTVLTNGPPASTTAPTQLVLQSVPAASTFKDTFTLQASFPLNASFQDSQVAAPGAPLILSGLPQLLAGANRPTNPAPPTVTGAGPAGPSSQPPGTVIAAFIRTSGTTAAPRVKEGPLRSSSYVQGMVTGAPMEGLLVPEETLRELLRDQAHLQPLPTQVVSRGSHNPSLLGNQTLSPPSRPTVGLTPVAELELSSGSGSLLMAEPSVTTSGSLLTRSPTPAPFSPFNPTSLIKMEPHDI

| Sequence | binding signal (FLI1) | binding signal (ELK1) | binding signal (GABPA) | binding signal (ERG) | binding signal (ELF1) | binding signal (EHF) | binding signal (SPI1) | binding signal (SPIB) | binding signal (ELK3) | binding signal (ETV5) | binding signal (HSF1) | binding signal (ELF4) | binding signal (ELK4) | binding signal (ETV2) | binding signal (ELF3) | binding signal (CRX) | binding signal (ETV1) | binding signal (SPIC) |
| --- | --- | --- | --- | --- | --- | --- | --- | --- | --- | --- | --- | --- | --- | --- | --- | --- | --- | --- |
| ATTGAA | 1.07 fold enrichment (6-mer frequency, TF over GST control) | 1.16 fold enrichment (6-mer frequency, TF over GST control) | 1.07 fold enrichment (6-mer frequency, TF over GST control) | 1.05 fold enrichment (6-mer frequency, TF over GST control) | 1.06 fold enrichment (6-mer frequency, TF over GST control) | 1.03 fold enrichment (6-mer frequency, TF over GST control) | 1.04 fold enrichment (6-mer frequency, TF over GST control) | 1.09 fold enrichment (6-mer frequency, TF over GST control) | 1.11 fold enrichment (6-mer frequency, TF over GST control) | 1.05 fold enrichment (6-mer frequency, TF over GST control) | 1.01 fold enrichment (6-mer frequency, TF over GST control) | 1.01 fold enrichment (6-mer frequency, TF over GST control) | 1.06 fold enrichment (6-mer frequency, TF over GST control) | 1 fold enrichment (6-mer frequency, TF over GST control) | 1.07 fold enrichment (6-mer frequency, TF over GST control) | 1.06 fold enrichment (6-mer frequency, TF over GST control) | 1.15 fold enrichment (6-mer frequency, TF over GST control) |  |
| TACTAG | 1.09 fold enrichment (6-mer frequency, TF over GST control) | 1.09 fold enrichment (6-mer frequency, TF over GST control) | 1.07 fold enrichment (6-mer frequency, TF over GST control) | 1.06 fold enrichment (6-mer frequency, TF over GST control) | 1.11 fold enrichment (6-mer frequency, TF over GST control) | 1.09 fold enrichment (6-mer frequency, TF over GST control) | 1 fold enrichment (6-mer frequency, TF over GST control) | 1 fold enrichment (6-mer frequency, TF over GST control) | 1.05 fold enrichment (6-mer frequency, TF over GST control) | 1.05 fold enrichment (6-mer frequency, TF over GST control) | 1.81 fold enrichment (6-mer frequency, TF over GST control) |  |  | 1.17 fold enrichment (6-mer frequency, TF over GST control) |  | 1.3 fold enrichment (6-mer frequency, TF over GST control) |  | 1.02 fold enrichment (6-mer frequency, TF over GST control) |
